The campaign covered roughly 96,000 compounds. About 20,000 (21%) were called active.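 The calls were made as follows: active = CYP2C19 inhibition above a set limit at 5 µM in the primary screen (cut at about 50% in these data); inactive = the rest.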 A selection follows.

The test deals with Cytochrome P450 2C19 (Homo sapiens) (UniProt P33261). The experiment in a line: blockers of cytochrome P450 2C19 activity – biochemical, luminescence, ADME assay, primary screen (AID 778).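 Also: plate controls were negative control wells for no effect and 2.5 mM tranylcypromine positive control for full effect.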 As to conditions: CYP2C19 Supersomes, luciferin-H EGE luminescence, 30 min; at 5 µM; hits give high values.
Cytochrome P450 2C19 (Homo sapiens), sequence (P33261 whole entry, looked up): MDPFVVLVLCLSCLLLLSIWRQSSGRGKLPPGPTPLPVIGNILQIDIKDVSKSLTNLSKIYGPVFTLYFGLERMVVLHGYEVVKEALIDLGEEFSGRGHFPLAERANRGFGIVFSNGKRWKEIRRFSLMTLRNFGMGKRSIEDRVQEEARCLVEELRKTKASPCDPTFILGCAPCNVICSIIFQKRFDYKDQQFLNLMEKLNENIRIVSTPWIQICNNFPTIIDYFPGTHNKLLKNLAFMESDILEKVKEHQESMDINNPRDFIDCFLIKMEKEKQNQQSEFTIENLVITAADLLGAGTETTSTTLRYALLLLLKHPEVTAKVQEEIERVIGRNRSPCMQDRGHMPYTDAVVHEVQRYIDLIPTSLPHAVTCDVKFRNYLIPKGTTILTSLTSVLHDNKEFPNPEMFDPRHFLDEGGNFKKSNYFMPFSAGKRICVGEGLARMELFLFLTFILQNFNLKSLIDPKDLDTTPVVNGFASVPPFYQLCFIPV
As a reminder, the inhibition is the change of the read-out against control, counted positive when it falls. In the case of `COc1ccc(NC(=O)CSc2nc(N)c(-c3ccccc3)c(=O)[nH]2)cc1`, the inhibition was 2% (inactive).
With `COC(=O)C(C)Oc1ccc2c(-c3cccc([N+](=O)[O-])c3)cc(=O)oc2c1` (stereo unspecified) the figure was 28.8% (inactive); with `O=C(c1cc(-c2ccccc2O)on1)N1CCCC1`, 17.3% (inactive); with `Cc1cc(Oc2ccccc2)nc(N2CCOCC2)n1`, 94.5% (active).
With `COc1cccc(N(CC(=O)N2CCc3ccccc3C2)S(C)(=O)=O)c1` the figure was 31.3% (inactive); with `Cc1ccc(C(=O)NNC(=O)c2cc3cc4ccccc4nc3s2)cc1`, -3.1% (inactive); with `CC(=O)N=c1ncn(CC(COC(C)=O)OC(C)=O)c2nc[nH]c12` (stereo unspecified), 4.1% (inactive).
Then `Cc1nn(C)c(Oc2ccccc2)c1CCNS(=O)(=O)c1ccc(F)cc1`, with 96.7% (active).
Turning to `Cc1nn(Cc2ccc(Cl)c(Cl)c2)c(C)c1NC(=O)c1cc(C2CC2)on1`, the inhibition was 95% (active).
`Cc1c(C#N)c(NC(=O)c2ccccc2)n(Cc2ccccc2)c1C`: the inhibition was 22.6% (inactive).
As to `CC(Cc1cccs1)NC(=O)NC1CCCCC1` (stereo unspecified), the inhibition is 21% (inactive).
With `COc1ccc(NC(=O)C(CC(C)C)NS(=O)(=O)c2ccc3c(c2)CCN3C(C)=O)cc1OC` (stereo unspecified) the figure was 31.2% (inactive); with `Cc1ccc(C2CC(=O)NC(SCC(=O)OCc3ccccc3)=C2C#N)o1` (stereo unspecified), 82.5% (active); with `O=S(=O)(c1cnccc1N1CCN(/N=C/c2ccc(Br)cc2)CC1)N1CCCCC1`, -12% (inactive).
With `COc1cccc2c(=O)n(CC(=O)N3CCCCCC3)ccc12` the figure was 56.9% (active); with `O=C(CNC(=O)c1ccc(Cl)cc1Cl)NCC(=O)Nc1ccccc1N1CCOCC1`, 20.6% (inactive).
With `CCOc1ccc(OCC)c(NC(=O)C(NS(=O)(=O)c2ccc3c(c2)oc(=O)n3C)C(C)C)c1` (stereo unspecified) the figure was 20.9% (inactive); with `CCn1c(C)nc2c1C(=O)c1ccccc1C2=O`, -8.5% (inactive).
On to `CSc1ccc(S(=O)(=O)NCc2ccc(Cl)cc2)cc1`, for which the inhibition is 78.2% (active).
Then `C=CCn1c(N)c(S(=O)(=O)c2cccs2)c2nc3ccccc3nc21`, with 80.5% (active).
With `COC(=O)[C@@H](NC(=O)NCc1cccc(OC)c1)C(C)C` the figure was 5.8% (inactive); with `CC(=O)c1ccc(OCCN2CCOCC2)cc1`, 2.4% (inactive).
With `CCOc1ccc(-c2nc(C)sc2CC(=O)O)cc1` the figure was 12.3% (inactive); with `O=S(=O)(N/N=C\c1cccn1-c1ccccc1)c1ccc2ccccc2c1`, 49.7% (inactive).
Turning to `CCC(=O)Nc1cccc(NC(=O)CSc2nnnn2C2CCCC2)c1`, the inhibition was 36.1% (inactive).
With `Cc1ccc2c(CSc3nncs3)cc(=O)oc2c1` the figure was 86.8% (active); with `COc1ccc(CCNC(=O)CCCCn2c(=O)[nH]c3ccccc3c2=O)cc1OC`, 16.8% (inactive); with `N#Cc1ccc(OCCN2C(=O)NC3(CCSC3)C2=O)cc1` (stereo unspecified), -8.7% (inactive).
Then `O=C(c1cn(-c2ccccc2)nc1-c1cccnc1)N1CCCCC1`, with 40.6% (inactive).
Then `CCOC(=O)c1cc(-c2ccc(Cl)s2)nc2c1c(C)nn2C`, with 17.2% (inactive); and `Cc1ccc(NC(=O)C(C)c2cccc(C(=O)c3ccccc3)c2)cc1` (stereo unspecified), with 92.1% (active); and `CCCNc1ncnc2sc(C)c(C)c12`, with 29.6% (inactive).
As to `S=C(NCc1cccs1)Nc1ccc(Cl)cc1`, the inhibition is 89.7% (active).
As for `O=C(Nc1nccs1)C1CCN(S(=O)(=O)c2ccc(Cl)c(C(F)(F)F)c2)CC1`, the inhibition is 36.3% (inactive).
With `OCCN1CCOCCOCCN(CCO)CCN(CCO)CC1` the figure was 16.6% (inactive); with `CC(=O)N1CCc2cc(S(=O)(=O)Nc3ccccc3N3CCN(C)CC3)ccc21`, -2.4% (inactive); with `COc1ccc(-n2nc(C(=O)NCC(=O)Nc3cccc(C)n3)c3ccccc3c2=O)cc1`, -1.3% (inactive).
With `CCN1CCN(C(=O)/C=C\C(=O)O)CC1` the figure was -10.4% (inactive).
With `CCCCN(C)Cc1c(C)[nH]c2ccc(Cl)cc2c1=O` the figure was -11.4% (inactive).
Consider `O=C(Nc1ccccc1)c1ccc2c(c1)OCO2`, for which the inhibition is 81.4% (active).
With `O=C(CC1(O)C(=O)N(CN2CCOCC2)c2ccccc21)c1ccccc1` (stereo unspecified) the figure was 12.7% (inactive); with `Cn1c(CCN2CCCCCC2)nc2cc(NC(=O)Nc3ccccc3)ccc21`, -3.4% (inactive).
Then `Cc1cccc(-n2c(N)c(C(=O)N3CCN(C)CC3)sc2=S)c1`, with 6.5% (inactive); and `O=C(OCc1cn(-c2ccc(Cl)c(Cl)c2)nn1)c1ccccc1Cl`, with -4.8% (inactive).
For the molecule `CCOC(=O)c1cc2occc2n1CC(=O)N1CCN(C(=O)c2ccco2)CC1`, the inhibition is -4% (inactive).
Then `COc1ccc(-n2nnnc2SCC(=O)Nc2ccccc2)cc1`, with 48.1% (inactive).
Then `O=C(Oc1cccnc1)c1cc2ccccc2oc1=O`, with -9.9% (inactive); and `Cc1nn(C)cc1/C=N/NC(=O)c1sc2ccccc2c1Cl`, with 37.3% (inactive).
Then `Cc1ccc(CNC(=O)C2CC(=O)N(C3CCCCCCC3)C2)cc1` (stereo unspecified), with -2.5% (inactive); and `CN1CCCc2cc(C#N)c(=O)[nH]c21`, with 10.9% (inactive).
On to `Cn1cccc1C(=O)Nc1nccs1`, for which the inhibition is 8.5% (inactive).
In the case of `CCOc1ccccc1NC(=O)C1CCC(CNc2c(N3CCOCC3)c(=O)c2=O)CC1` (stereo unspecified), the inhibition is -13.1% (inactive).
With `Cc1nc2nc(COc3ccccc3)[nH]n2c(=O)c1C` the figure was -11.1% (inactive); with `CC(=NCc1ccco1)C1=C(O)c2ccccc2C1=O`, 81.8% (active).
On to `COc1ccc(CCNC(=O)COC(=O)c2ccc[nH]c2=O)cc1`, for which the inhibition is -10.2% (inactive).
Then `O=C1c2ccncc2C(=O)N1C1CCCCC1`, with -1.7% (inactive); and `CSc1ccc(CCNC(=O)C2CCN(c3nnc(-n4cccc4)s3)CC2)cc1`, with 28.8% (inactive); and `CCOC(=O)N1CCC(NC(=O)COc2cc(=O)n(C)c3ccccc23)CC1`, with -16.3% (inactive).
With `CCOC(=O)Cn1c(SC)nc2sc3c(c2c1=O)CC(C)(C)OC3` the figure was 8.2% (inactive).
For `O=C(c1ccc(Cl)c(Cl)c1)N1CCCC1`, the inhibition is 15.1% (inactive).
On to `O=C(O)c1cscn1`, for which the inhibition was -12.7% (inactive).
For `CCC(c1nnnn1Cc1ccco1)N(Cc1cc2cc(OC)ccc2[nH]c1=O)C1CCCCC1` (stereo unspecified), the inhibition was 53.6% (active).
With `CCS(=O)(=O)c1ccc2oc(SCC(=O)N3c4ccccc4CC3C)nc2c1` (stereo unspecified) the figure was -8.1% (inactive).
With `Cc1ccc(Cc2cncc(O)c2)cc1S(=O)(=O)O` the figure was 1.6% (inactive); with `COc1ccc(O)c(C(=O)c2cnc3onc(C(C)C)c3c2)c1`, 100% (active); with `CCOc1ccc2[nH]c(=O)c(CN(CCCO)C(C)=O)cc2c1`, -11.4% (inactive).
